Experimental data taken from PubChem BioAssay AID1508602 (The Scripps Research Institute Molecular Screening Center, 2020).
“And” between values parts separate entries of the source, which are not always exact repeats. Equal entries are not always repeated. In all, about 650,000 compounds went through this assay and about 6,800 (1%) were called active. Cut-off read from the data, not from the text of the source: active = activation above about 4.9%; inactive = the rest. What follows is part of a selection rich in actives, with near analogues and random picks from the rest. Some structures have more than one record in an assay (separate samples or runs), and their calls can disagree.

molecular target: G-protein coupled receptor 151 (Homo sapiens) (UniProt Q8TDV0); assay: activates the human receptor GPR151, primary screen, cell-based, PathHunter beta-arrestin, luminescence (AID 1508602); settings: PathHunter beta-arrestin GPR151 cells, at 11.2 µM, stronger effect = higher value;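 note: 0% = median of compound wells and 100% = cells with positive control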
Sequence (Q8TDV0 whole entry, looked up): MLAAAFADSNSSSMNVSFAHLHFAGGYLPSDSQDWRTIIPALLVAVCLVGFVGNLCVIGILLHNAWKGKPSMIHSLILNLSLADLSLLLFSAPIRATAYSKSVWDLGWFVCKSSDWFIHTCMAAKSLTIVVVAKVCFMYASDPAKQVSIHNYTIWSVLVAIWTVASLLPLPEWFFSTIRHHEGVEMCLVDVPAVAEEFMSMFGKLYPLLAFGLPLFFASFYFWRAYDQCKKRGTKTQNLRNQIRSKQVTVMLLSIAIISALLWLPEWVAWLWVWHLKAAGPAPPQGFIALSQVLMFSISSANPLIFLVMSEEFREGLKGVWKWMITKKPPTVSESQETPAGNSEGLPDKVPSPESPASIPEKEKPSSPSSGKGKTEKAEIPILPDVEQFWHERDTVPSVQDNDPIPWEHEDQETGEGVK

| SMILES | activation |
| --- | --- |
| COc1cc(Nc2ccnc(Nc3ccc(N4CCOCC4)cc3)n2)cc(OC)c1OC | 5.76% (active) |
| CCOc1ccc(S(=O)(=O)N2CCN(c3ncccn3)CC2)c2cccnc12 | 3.78% (inactive) |
| O=c1c2c3c(sc2nc(SCc2cccc(Br)c2)n1-c1ccccc1)CCC3 | 0.0499% (inactive) |
| O=C1c2cccnc2C(=O)N1CCc1ccc(S(=O)(=O)N2CCCc3ccccc32)cc1 | -2.73% (inactive) |
| O=C(CCc1nc2ccccc2[nH]1)N1CCC2(CC1)OCc1cc(Cl)ccc1O2 | -0.0529% (inactive) |
| CN(CC(=O)Nc1cccc2c1CCCC2)S(=O)(=O)c1ccc(Cl)cc1 | 5.67% (active) |
| CO[C@@H]1COC(=O)[C@@H](C)COC(=O)[C@H](C)NC(=O)C/C=C/[C@H]1C | 1.97% (inactive) and 5.04% (active) |
| CC(C)Nc1cc(N2CCC3(CC2)OCCO3)c2noc3c2c1C(=O)c1ccccc1-3 | 3.8% (inactive) |
| CCOc1ccc(C(=O)Nc2ccc(C(=O)OC)cc2)cc1[N+](=O)[O-] | 1.51% (inactive) |
| COc1ccc(-c2cn3c(NC(=O)c4ccccc4)cnc3cn2)cc1 | -2.03% (inactive) |
| CCOc1nn(CC)cc1-c1nnc(SCC(=O)NC)n1C | 1.61% (inactive) |
| CCc1ccc(NC(=O)CN2C(=O)CSC(C)C2=O)cc1 (centres undefined) | -0.109% (inactive) |
| COc1ccccc1C(=O)N/C(=C\c1ccc2c(c1)OCO2)C(N)=O | 6.4% (active) |
| C#CCN1C(=O)C(O)(CC(=O)c2ccc(Br)cc2)c2ccccc21 (centres undefined) | 4.05% (inactive) |
| O=C(CSc1nnc(NC(=O)CCc2ccccc2)s1)NCc1ccc(F)cc1 | -2.57% (inactive) |
| O=C1CSC(c2ccccc2Br)N1c1ccc(F)c(Cl)c1 (centres undefined) | -1.29% (inactive) |
| CC(O)CNc1ncnc2c1c(-c1ccccc1)cn2-c1ccc(Cl)cc1 (centres undefined) | -0.64% (inactive) |
| CCOc1ccc(-c2ccc(SCC(=O)Nc3cc(C)on3)nn2)cc1 | 1.58% (inactive) |
| COc1ccc2c(c1)C=C(CN1CCN(CC3CCCCC3)C(CCO)C1)CO2 (centres undefined) | 5.13% (active) |
| O=C(Cn1c(NCCO)nc2ccccc21)c1ccc(Cl)cc1Cl | 7.58% (active) |

| SMILES | activation |
| --- | --- |
| Nc1ncnc(Oc2ccccc2Cl)c1[N+](=O)[O-] | 1.64% (inactive) |
| O=C1NC2(CCN(CC3CCC=CO3)CC2)Oc2ccccc21 (centres undefined) | -0.166% (inactive) |
| N=c1c(C(=O)NCc2cccnc2)cc2c(=O)n3ccccc3nc2n1CCO | 1.18% (inactive) |
| CN1C(=O)NC(=O)/C(=C\c2ccc(-c3ccc(Br)c(Cl)c3)o2)C1=O | -0.645% (inactive) |
| Oc1ccc(Cn2cc[nH]c2=S)cc1 | 8.86% (active) |
| CC(C)CNC(=O)c1ccccc1NC(=O)c1ccc([N+](=O)[O-])cc1 | 1.87% (inactive) |
| CC1=C(C(N)=O)C(c2ccc(F)cc2)n2nc(CCCO)nc2N1 (centres undefined) | 0.25% (inactive) |
| CC(C)C[C@H]1NC(=O)[C@@H]2C[C@H](NCc3ccccc3)CN2C1=O | 2.09% (inactive) |
| Cc1csc(Nc2ncnc(N)c2[N+](=O)[O-])n1 | -0.642% (inactive) |
| COc1ccccc1CNC(=O)C1CCN(Cc2nc(-c3ccccc3C)oc2C)CC1 | -0.157% (inactive) |
| CCc1ccc(S(=O)(=O)N2CCCC(C(=O)c3ccc(OC)c(OC)c3)C2)s1 (centres undefined) | 0.139% (inactive) |
| COc1cccc(OC(=O)c2ccc(F)cc2[N+](=O)[O-])c1 | -5.87% (inactive) |
| COc1ccc(C2(C)NC(=O)N(CC(=O)NCCc3ccccc3)C2=O)cc1 (centres undefined) | -0.0334% (inactive) |
| COc1cc(-c2ncnn2-c2ccc(Cl)cc2)ccc1OCc1ccccc1 | -3.78% (inactive) |
| O=C1c2cccnc2C(=O)N1Cc1ccc(S(=O)(=O)NCc2ccccc2Cl)cc1 | -0.655% (inactive) |
| CC(C)Oc1ccc(C(=O)Nc2sc3c(c2C(N)=O)CCCC3)cc1 | -0.378% (inactive) |
| Cc1ncc(CO)c(/C=N/NC(=O)c2cc3c(s2)CCC(C)C3)c1O (centres undefined) | -0.38% (inactive) |
| COC(=O)CN1C=C(C(=O)OC)C(c2ccc(OC)c(O)c2)C(C(=O)OC)=C1 | 6.57% (active) |
| CCOc1ccc2c(c1)=C/C(=C\c1[nH]c(=S)[nH]c1O)C(=O)N=2 | -0.225% (inactive) |
| CCN1CCN(C(=O)Cn2nc(Cc3cccnc3)c3ccccc3c2=O)CC1 | 1.14% (inactive) |

| SMILES | activation |
| --- | --- |
| CCOc1ccc(NS(=O)(=O)c2ccc(Cl)cc2)cc1 | 2.4% (inactive) |
| COc1ccc(N2C(=O)C(=O)/C(=C(/O)c3ccccc3)C2c2ccc(Cl)cc2)cc1 (centres undefined) | -0.225% (inactive) |
| CCOC(=O)N1CCN(Cc2nc3c(c(=O)n(C)c(=O)n3C)n2CC(C)C)CC1 | -1.33% (inactive) |
| Cc1ccc(CS(=O)(=O)CC2Nc3ccc(C(=O)NC4CCCC4)cc3NC2=O)cc1 (centres undefined) | -0.216% (inactive) |
| COc1ccc(C2/C(=C(\O)c3ccc(Br)cc3)C(=O)C(=O)N2c2nccs2)cc1OC (centres undefined) | -0.318% (inactive) |
| O=C(CN1CCOCC1)Nc1c(Cl)cc(Cl)cc1Cl | 8.12% (active) |
| O=C(O)CCC(=O)N1N=C(c2ccc(O)cc2)CC1c1ccc(Br)cc1 (centres undefined) | 0.932% (inactive) |
| Cc1c(C(=O)Nc2nnc(C3CC3)s2)oc2ccc(Br)cc12 | -0.544% (inactive) |
| O=C(Nc1ccccc1C(F)(F)F)c1cc(S(=O)(=O)N2CCCCCC2)ccc1F | 0.584% (inactive) |
| Cc1ccc(C(=O)Oc2ccccc2/C=N/N=C2\NC(=O)C(CC(=O)O)S2)cc1 (centres undefined) | 7.49% (active) |
| COc1ccc(NC(=O)CCC(=O)N/N=C/c2cc(Cl)ccc2O)cc1 | -1.64% (inactive) |
| CNC(=O)c1c(NC(=O)c2cccc(OC)c2)sc2c1CCC2 | -0.776% (inactive) |
| CCOc1ccc(N2C(=O)C3C4c5ccccc5C(C(C)O)(c5ccccc54)C3C2=O)cc1 (centres undefined) | 4.96% (active) |
| COc1cc(C(C)=Nc2c(C)n(C)n(-c3ccccc3)c2=O)cc(O)c1OC | 5.37% (active) |
| CCNC(=O)n1cc(-c2ccnc3ccccc23)c(-c2ccncc2)n1 | -0.919% (inactive) |
| CCOC(=O)C1=CN(Cc2ccc(Cl)cc2)C=C(C(=O)OCC)C1c1cc(Br)c(O)c(OC)c1 | 3.19% (inactive) |
| CCOc1ccc(C2C(C#N)=C(N)N(c3sc4c(c3C#N)CCCC4)C3=C2C(=O)CC(C)(C)C3)cc1 (centres undefined) | -0.802% (inactive) |
| COc1ccc(Cn2cc[nH]c(=O)c2=O)cc1 | -0.548% (inactive) |
| CCOC(=O)c1oc2ccc(C=O)c(Cl)c2c1C | 0.651% (inactive) |
